# Measurements taken from ChEMBL document CHEMBL4513141, “CO-ADD screening of NIH (USA) - Clinical Collection” (2021).
# Measured potencies and affinities stand elsewhere.
# System: Staphylococcus aureus
# Conditions: Concentration 20 uM; ASSAY_TEST Inhibition of Bacterial Growth; detection method Absorption (OD600); MEDIA CAMHB; plate type 384well; NBS; CORNING #3640; time 18 hr
row,SMILES,Inhibition [%]
1,CC(=O)OCC(=O)[C@@]12OC(C)(C)O[C@@H]1C[C@H]1[C@@H]3C[C@H](F)C4=CC(=O)C=C[C@]4(C)[C@@]3(F)[C@@H](O)C[C@@]12C [FLUOCINONIDE],10.01
2,CC(=O)[C@@]1(O)CC[C@H]2[C@@H]3C[C@H](C)C4=CC(=O)CC[C@]4(C)[C@H]3CC[C@@]21C,8.66
3,CC(Cc1ccc(O)c(O)c1)(NN)C(=O)O.O (stereo unspecified),16.15

# System: Escherichia coli
# Conditions: Concentration 20 uM; ASSAY_TEST Inhibition of Bacterial Growth; detection method Absorption (OD600); MEDIA CAMHB; plate type 384well; NBS; CORNING #3640; time 18 hr
row,SMILES,Inhibition [%]
1,CC[C@H](C)C(=O)O[C@H]1C[C@H](O)C=C2C=C[C@H](C)[C@H](CC[C@@H](O)C[C@@H](O)CC(=O)[O-])[C@H]21.[Na+] [PRAVASTATIN SODIUM],2.41
2,CC1(C)O[C@@H]2C[C@H]3[C@@H]4C[C@H](F)C5=CC(=O)C=C[C@]5(C)[C@@]4(F)[C@@H](O)C[C@]3(C)[C@]2(C(=O)CO)O1 [FLUOCINOLONE ACETONIDE],6.84
3,OCc1cc(C(O)CNCCCCCCOCCCCc2ccccc2)ccc1O (stereo unspecified) [SALMETEROL],8.33
4,CCCNC(C)C(=O)Nc1ccccc1C.Cl (stereo unspecified) [PRILOCAINE HYDROCHLORIDE],4.99
5,O=C([O-])Cc1ccccc1Nc1c(Cl)cccc1Cl.[Na+] [DICLOFENAC SODIUM],7.01
6,CCN(CC)CC(=O)Nc1c(C)cccc1C [LIDOCAINE],-3.44
7,O=C(NCCO[N+](=O)[O-])c1cccnc1 [NICORANDIL],8.35
8,NC(=O)c1cnccn1 [PYRAZINAMIDE],2
9,CN1CCN(CC/C=C2/c3ccccc3Sc3ccc(S(=O)(=O)N(C)C)cc32)CC1 [THIOTHIXENE],3.6
10,CCCc1nc(C)c2c(O)nc(-c3cc(S(=O)(=O)N4CCN(CC)CC4)ccc3OCC)nn12.O=C(O)CC(O)(CC(=O)O)C(=O)O,-4.2
11,CS(=O)(=O)O.Oc1ccc(C2CNCCc3c2cc(O)c(O)c3Cl)cc1 (stereo unspecified) [FENOLDOPAM MESYLATE],-0.49
12,CCOC(=O)[C@H](CCc1ccccc1)N[C@@H](C)C(=O)N1[C@H](C(=O)O)C[C@@H]2CCC[C@@H]21,1.83
13,O=C1CCc2ccc(OCCCCN3CCN(c4cccc(Cl)c4Cl)CC3)cc2N1 [ARIPIPRAZOLE],1.89
14,Nc1ncnc2c1ncn2[C@@H]1O[C@H](CO)[C@@H](O)[C@@H]1O [VIDARABINE],6.8
15,CNCC[C@H](Oc1cccc2ccccc12)c1cccs1.Cl [DULOXETINE HYDROCHLORIDE],4.45
16,CCC(C)(C)C(=O)O[C@H]1C[C@@H](C)C=C2C=C[C@H](C)[C@H](CC[C@@H]3C[C@@H](O)CC(=O)O3)[C@H]21 [SIMVASTATIN],6.01
17,Cc1[nH]c(=O)c(C#N)cc1-c1ccncc1 [MILRINONE],-0.64
18,CC(=O)O[C@H]1C[C@@H]2CC[C@@H]3[C@H](CC[C@@]4(C)[C@H]3C[C@H]([N+]3(C)CCCCC3)[C@@H]4OC(C)=O)[C@@]2(C)C[C@@H]1N1CCCCC1.[Br-] [VECURONIUM BROMIDE],5.67
19,CN(C)CC[C@@H](c1ccc(Cl)cc1)c1ccccn1.O=C(O)/C=C\C(=O)O [DEXCHLORPHENIRAMINE MALEATE],6.96

row,SMILES,Inhibition [%]
1,OCCN1C[C@H](O)[C@@H](O)[C@H](O)[C@H]1CO [MIGLITOL],5.82
2,CC(=O)OCC(=O)[C@@]1(O)CC[C@H]2[C@@H]3C[C@H](C)C4=CC(=O)C=C[C@]4(C)[C@H]3[C@@H](O)C[C@@]21C [METHYLPREDNISOLONE ACETATE],-0.44
3,CN(CCOc1ccc(CC2SC(=O)NC2=O)cc1)c1ccccn1.O=C(O)/C=C\C(=O)O (stereo unspecified) [ROSIGLITAZONE MALEATE],0.27
4,Nc1c2c(nc3c1CCC3)CCCC2 [IPIDACRINE],5.57
5,CC1=C(/C=C/C(C)=C/C=C/C(C)=C\C(=O)O)C(C)(C)CCC1 [ISOTRETINOIN],-1.2
6,CC(C)NCC(O)COc1ccc(COCCOC(C)C)cc1.CC(C)NCC(O)COc1ccc(COCCOC(C)C)cc1.O=C(O)/C=C/C(=O)O (stereo unspecified) [BISOPROLOL FUMARATE],1.99
7,CN1CCN(CCCN2c3ccccc3Sc3ccc(C(F)(F)F)cc32)CC1.Cl.Cl [TRIFLUOPERAZINE HYDROCHLORIDE],0.85
8,CCCc1nc(C(C)(C)O)c(C(=O)OCc2oc(=O)oc2C)n1Cc1ccc(-c2ccccc2-c2nnn[nH]2)cc1 [OLMESARTAN MEDOXOMIL],-6.4
9,O=c1[nH]c(=O)n(C2CCCO2)cc1F (stereo unspecified) [TEGAFUR],8.41
10,CS(=O)(=O)c1ccc(C2=C(c3ccccc3)C(=O)OC2)cc1 [ROFECOXIB],-7.03
11,Cc1sc(N)c(C(=O)c2cccc(C(F)(F)F)c2)c1C,-1.03
12,CCC(=O)[N-]S(=O)(=O)c1ccc(-c2c(-c3ccccc3)noc2C)cc1.[Na+] [PARECOXIB SODIUM],6.4
13,OCCN(CCO)c1nc(N2CCCCC2)c2nc(N(CCO)CCO)nc(N3CCCCC3)c2n1 [DIPYRIDAMOLE],7.34
14,CN1C(C(=O)Nc2ccccn2)=C(O)c2ccccc2S1(=O)=O.O,-5.74
15,Sc1ncnc2nc[nH]c12 [MERCAPTOPURINE ANHYDROUS],6.85
16,COc1cc([C@@H]2c3cc4c(cc3[C@@H](O[C@@H]3O[C@@H]5CO[C@@H](C)O[C@H]5[C@H](O)[C@H]3O)[C@H]3COC(=O)[C@H]23)OCO4)cc(OC)c1O [ETOPOSIDE],-0.07
17,CC(=O)OCC(=O)[C@@]12OC(C)(C)O[C@@H]1C[C@H]1[C@@H]3C[C@H](F)C4=CC(=O)C=C[C@]4(C)[C@@]3(F)[C@@H](O)C[C@@]12C [FLUOCINONIDE],-2.15
18,CC(=O)[C@@]1(O)CC[C@H]2[C@@H]3C[C@H](C)C4=CC(=O)CC[C@]4(C)[C@H]3CC[C@@]21C,-5.84
19,CC(Cc1ccc(O)c(O)c1)(NN)C(=O)O.O (stereo unspecified),3.56
